The source of these data is ChEMBL document CHEMBL1961873, “Compounds: GSK PKIS; Assays: Nanosyn kinase panel” (2012).

As a reminder, the inhibition is the relative decrease from the control value, in per cent.

Molecules are shown by their SMILES.

Assay [1] deals with Ribosomal protein S6 kinase alpha-6 (Homo sapiens) (UniProt Q9UK32). Conditions: at 1 µM.
Assay [2] deals with T1, Serine/threonine-protein kinase Sgk1 (Homo sapiens) (UniProt O00141).
T1 sequence (whole entry): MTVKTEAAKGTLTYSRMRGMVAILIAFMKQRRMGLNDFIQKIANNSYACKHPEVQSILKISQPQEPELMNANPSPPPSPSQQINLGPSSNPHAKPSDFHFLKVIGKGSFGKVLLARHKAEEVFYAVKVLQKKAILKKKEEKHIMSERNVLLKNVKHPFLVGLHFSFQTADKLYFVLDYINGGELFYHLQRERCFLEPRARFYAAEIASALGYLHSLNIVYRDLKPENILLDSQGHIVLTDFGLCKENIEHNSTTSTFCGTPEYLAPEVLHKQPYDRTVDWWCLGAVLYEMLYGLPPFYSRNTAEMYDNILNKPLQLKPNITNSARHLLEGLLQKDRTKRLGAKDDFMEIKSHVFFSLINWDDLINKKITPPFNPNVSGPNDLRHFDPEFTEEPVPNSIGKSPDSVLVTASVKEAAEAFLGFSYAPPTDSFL
Conditions: at 0.1 µM.

For assay [3], the target named is T1, Serine/threonine-protein kinase Sgk1 (Homo sapiens). To be noted: at 1 µM.
Assay [4] deals with T2, Serine/threonine-protein kinase Sgk2 (Homo sapiens) (UniProt Q9HBY8).
T2 sequence (whole entry): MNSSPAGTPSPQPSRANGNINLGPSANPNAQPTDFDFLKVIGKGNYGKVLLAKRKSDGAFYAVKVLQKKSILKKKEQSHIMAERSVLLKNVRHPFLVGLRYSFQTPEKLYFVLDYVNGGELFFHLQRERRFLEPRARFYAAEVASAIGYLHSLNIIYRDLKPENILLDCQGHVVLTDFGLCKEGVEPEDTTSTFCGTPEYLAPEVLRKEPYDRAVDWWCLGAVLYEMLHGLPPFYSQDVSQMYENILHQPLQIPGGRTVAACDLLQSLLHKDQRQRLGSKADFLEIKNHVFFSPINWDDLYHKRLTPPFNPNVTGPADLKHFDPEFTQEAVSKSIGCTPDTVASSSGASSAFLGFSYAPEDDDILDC
To be noted: at 0.1 µM.

The target in assay [5] is T2, Serine/threonine-protein kinase Sgk2 (Homo sapiens). To be noted: at 1 µM.
Assay [6] has as its target T3, Serine/threonine-protein kinase Sgk3 (Homo sapiens) (UniProt Q96BR1).
T3 sequence (whole entry): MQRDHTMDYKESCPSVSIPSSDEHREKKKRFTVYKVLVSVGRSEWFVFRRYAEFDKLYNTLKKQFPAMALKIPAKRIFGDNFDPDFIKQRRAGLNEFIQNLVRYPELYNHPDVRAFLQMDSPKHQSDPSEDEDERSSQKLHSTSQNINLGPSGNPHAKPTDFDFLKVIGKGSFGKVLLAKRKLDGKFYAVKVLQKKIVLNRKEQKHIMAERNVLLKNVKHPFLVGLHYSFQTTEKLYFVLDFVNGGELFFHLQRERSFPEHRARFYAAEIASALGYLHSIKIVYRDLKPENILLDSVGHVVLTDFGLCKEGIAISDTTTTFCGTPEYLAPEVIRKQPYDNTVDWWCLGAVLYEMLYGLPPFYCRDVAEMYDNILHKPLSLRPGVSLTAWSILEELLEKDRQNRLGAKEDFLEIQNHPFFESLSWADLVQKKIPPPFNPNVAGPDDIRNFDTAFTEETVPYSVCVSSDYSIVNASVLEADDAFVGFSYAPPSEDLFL
Conditions: at 0.1 µM.

In assay [7] the target is T3, Serine/threonine-protein kinase Sgk3 (Homo sapiens). Conditions: at 1 µM.
Assay [8] has as its target 5'-AMP-activated protein kinase catalytic subunit alpha-1 (Homo sapiens) (UniProt Q13131). Conditions: at 0.1 µM.
The target is the same in assay [9]. To be noted: at 1 µM.
Assay [10] concerns the target 5'-AMP-activated protein kinase catalytic subunit alpha-2 (Homo sapiens) (UniProt P54646). Conditions: at 0.1 µM.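 Note: mean inhibition measured on the AMPK complex of alpha2, beta1 and gamma1 subunits.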

Chain of 5'-AMP-activated protein kinase catalytic subunit alpha-2 (Homo sapiens) (P54646 whole entry, looked up): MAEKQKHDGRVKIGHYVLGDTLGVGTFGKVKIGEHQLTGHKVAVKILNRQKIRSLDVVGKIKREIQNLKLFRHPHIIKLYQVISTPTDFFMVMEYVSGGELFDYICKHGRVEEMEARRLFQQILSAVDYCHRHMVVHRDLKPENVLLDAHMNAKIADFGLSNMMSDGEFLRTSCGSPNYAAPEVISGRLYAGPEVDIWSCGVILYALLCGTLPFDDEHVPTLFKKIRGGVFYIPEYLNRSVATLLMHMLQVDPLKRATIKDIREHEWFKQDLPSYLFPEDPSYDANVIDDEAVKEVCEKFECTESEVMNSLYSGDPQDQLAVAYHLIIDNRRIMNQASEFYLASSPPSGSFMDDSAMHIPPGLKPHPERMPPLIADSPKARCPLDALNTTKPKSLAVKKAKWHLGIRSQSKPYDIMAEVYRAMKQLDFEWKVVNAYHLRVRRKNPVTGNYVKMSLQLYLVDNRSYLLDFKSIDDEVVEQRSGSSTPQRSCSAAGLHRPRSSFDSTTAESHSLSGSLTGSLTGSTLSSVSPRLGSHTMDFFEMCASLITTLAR
Chain of 5'-AMP-activated protein kinase catalytic subunit alpha-1 (Homo sapiens) (Q13131 whole entry, looked up): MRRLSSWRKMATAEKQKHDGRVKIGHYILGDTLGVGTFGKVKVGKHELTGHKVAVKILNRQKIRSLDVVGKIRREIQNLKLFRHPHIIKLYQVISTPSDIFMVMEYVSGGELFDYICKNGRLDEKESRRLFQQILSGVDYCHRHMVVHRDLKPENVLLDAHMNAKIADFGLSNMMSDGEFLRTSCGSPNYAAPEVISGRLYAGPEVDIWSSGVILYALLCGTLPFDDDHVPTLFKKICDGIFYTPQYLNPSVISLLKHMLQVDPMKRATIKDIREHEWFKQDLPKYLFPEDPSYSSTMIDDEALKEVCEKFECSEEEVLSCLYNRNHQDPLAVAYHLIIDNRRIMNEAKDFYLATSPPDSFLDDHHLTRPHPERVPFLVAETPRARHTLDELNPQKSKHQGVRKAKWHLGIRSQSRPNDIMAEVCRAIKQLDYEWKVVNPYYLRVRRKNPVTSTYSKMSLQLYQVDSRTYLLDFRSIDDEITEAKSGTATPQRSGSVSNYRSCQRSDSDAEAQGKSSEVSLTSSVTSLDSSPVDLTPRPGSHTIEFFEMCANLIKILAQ
Chain of Ribosomal protein S6 kinase alpha-6 (Homo sapiens) (Q9UK32 whole entry): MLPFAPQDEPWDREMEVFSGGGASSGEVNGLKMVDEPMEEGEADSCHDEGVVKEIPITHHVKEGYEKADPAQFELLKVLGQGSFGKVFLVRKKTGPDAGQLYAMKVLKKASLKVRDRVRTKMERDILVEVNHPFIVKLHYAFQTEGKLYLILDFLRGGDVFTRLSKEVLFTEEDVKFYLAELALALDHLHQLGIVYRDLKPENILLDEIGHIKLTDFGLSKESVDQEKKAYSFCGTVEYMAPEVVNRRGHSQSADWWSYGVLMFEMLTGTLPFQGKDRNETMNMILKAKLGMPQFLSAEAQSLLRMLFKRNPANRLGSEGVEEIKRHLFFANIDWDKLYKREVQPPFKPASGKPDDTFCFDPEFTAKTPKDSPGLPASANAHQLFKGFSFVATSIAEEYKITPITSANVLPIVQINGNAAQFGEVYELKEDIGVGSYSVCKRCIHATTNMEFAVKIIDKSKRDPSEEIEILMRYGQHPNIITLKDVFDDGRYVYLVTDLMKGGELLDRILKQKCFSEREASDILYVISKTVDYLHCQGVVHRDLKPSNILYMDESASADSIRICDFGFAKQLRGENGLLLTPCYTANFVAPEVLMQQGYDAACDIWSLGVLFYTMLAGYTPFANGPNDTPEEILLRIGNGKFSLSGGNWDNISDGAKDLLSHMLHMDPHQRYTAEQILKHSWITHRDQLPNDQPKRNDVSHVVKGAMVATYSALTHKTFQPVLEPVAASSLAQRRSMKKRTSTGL

With `Fc1ccc(-c2cc(-c3c[nH]nc3-c3ccccn3)ccn2)cc1`, the inhibition came to 0.89% in assay [1]; 3.85% in assay [2]; 5.98% in assay [3]; 3.86% in assay [4]; 0.65% in assay [5]; 5.08% in assay [6]. The inhibition in assay [7] was 4.1%; in assay [8], 4.84%; in assay [9] it was 4.83%; in assay [10], 2.6%.
With `CCn1c(-c2nonc2N)nc2cnc(Oc3cccc(NC(=O)c4ccc(N(C)C)cc4)c3)cc21`, the inhibition worked out at 15.2% in [1]; 9.87% in assay [2]; 49.7% in [3]; 16.3% in [4]; 61.9% in assay [5]; 43.8% in assay [6]. Moreover, the inhibition in [7] is 83.5%; in assay [8], 1.59%; in assay [9], 2.17%; in assay [10] it was 2.3%.
Turning to `CCn1cc(-c2ccnc3[nH]ccc23)c(-c2cccc(NC(=O)Nc3ccc(OCc4ccccc4)cc3)c2)n1`, the inhibition was -1.2% in assay [1]; 0.59% in assay [2]; -1.2% in assay [3]; -1.32% in assay [4]; -1.47% in assay [5]; -0.3% in [6]. Moreover, the inhibition in assay [7] was -0.15%; in assay [8], 1.13%; in assay [9], 1.82%; in assay [10], 0.63%.
In the case of `COc1ccc(-c2cc(-c3c[nH]nc3-c3ccccn3)ccn2)cc1`, the inhibition was determined as 1.8% in [1]; 2.87% in [2]; 7.39% in assay [3]; 5.02% in [4]; 5.93% in [5]; 4.82% in assay [6]. Further, the inhibition in assay [7] came out at 6.74%; in [8] it was 4.71%; in [9], 6.63%; in assay [10] it was 0.83%.
As to `O=S(=O)(CCNCc1ccc(-c2ccc3ncnc(Nc4ccc(OCc5cccc(F)c5)c(Cl)c4)c3c2)o1)c1ccccc1`, the inhibition in assay [1] is 1.81%; in assay [2] it was 4.12%; in [3], 4.02%; in [4], 4.25%; in assay [5], 7.28%; in assay [6] it was 6.67%. Moreover, the inhibition worked out at 5.71% in [7], 7.7% in [8], 5.94% in [9] and 3.89% in assay [10].
As to `CNC(=O)c1cncc(/C=C/c2ccccc2Cl)c1`, the inhibition in assay [1] stood at 0.65%; in [2] it was 0.52%; in assay [3], 3.45%; in [4], 3.22%; in assay [5] it was 1.73%; in assay [6] it was 2.89%. Moreover, the inhibition in assay [7] is 3.36%; in [8], 1.03%; in [9], 2.25%; in assay [10] it was -2.07%.
As to `CC(C)(CO)CNC(=O)c1ccc2c(c1)/C(=N/Nc1ccc(S(N)(=O)=O)cc1)C(=O)N2`, the inhibition in [1] is 9.45%; in assay [2] it was 0.94%; in assay [3] it was 8.72%; in assay [4], 0.65%; in [5] it was 3.3%; in assay [6] it was -2.66%. Further, the inhibition in [7] came out at 3.04%; in [8] it was 26%; in assay [9], 72.3%; in assay [10], 6.91%.
On to `COc1cc(Nc2nccc(Nc3ccc4c(C)n[nH]c4c3)n2)cc(OC)c1OC`, for which the inhibition in [1] is 2.74%; in assay [2], 3.49%; in [3] it was 5.3%; in [4] it was -0.28%; in assay [5] it was -0.14%; in [6], 2.13%. Further, the inhibition came out at 1.07% in assay [7], 1.6% in assay [8], 1.71% in [9] and 2.15% in assay [10].
Consider `O=C(O[C@H]1CN[C@H](C#Cc2cc3ncnc(Nc4ccc(Cc5ccccc5)cc4)c3s2)C1)N1CCOCC1`, for which the inhibition in assay [1] was found to be 1.25%; in assay [2], 1.05%; in [3], 1.98%; in assay [4], 0.65%; in assay [5], 7.04%; in assay [6], 2.7%. The inhibition was 5.58% in assay [7], 2.64% in assay [8], 1.94% in [9] and -0.29% in [10].
For `COc1cc(/C=N/Nc2ncnc3[nH]ncc23)ccc1O`, the inhibition came out at 13.3% in assay [1]; 13% in [2]; 54.4% in assay [3]; 6.14% in assay [4]; 19.9% in assay [5]; 3.82% in assay [6]. Further, the inhibition in assay [7] amounted to 5.26%; in assay [8], 5.24%; in assay [9] it was 20.5%; in [10], 2.66%.
For the compound `CCn1c(-c2nonc2N)nc2ccccc21`, the inhibition in assay [1] is 10.4%; in [2], 4.57%; in [3] it was 5.48%; in assay [4], -0.51%; in assay [5] it was 9.28%; in [6] it was 2.3%. Also, the inhibition was found to be 23.6% in assay [7], 3.06% in assay [8], 1.63% in assay [9] and 0.31% in assay [10].
For the compound `COc1cc(N2CCN(C(C)C)CC2)ccc1Nc1nc(Nc2ccc(F)cc2C(N)=O)c2cc[nH]c2n1`, the inhibition was 54.8% in assay [1]; -0.27% in [2]; 1.48% in assay [3]; 3.52% in assay [4]; -3.53% in assay [5]; 0.95% in assay [6]. The inhibition in assay [7] amounted to 0.42%; in assay [8], 6.33%; in assay [9] it was 33.5%; in assay [10], 6.34%.
For `NS(=O)(=O)c1ccc(N/N=C2\C(=O)Nc3ccc4ncccc4c32)cc1`, the inhibition was 55.5% in assay [1]; 10.6% in assay [2]; 50% in assay [3]; -0.23% in [4]; 21.3% in assay [5]; 1.63% in [6]. Also, the inhibition in assay [7] worked out at 10.2%; in assay [8], 54.8%; in [9] it was 82.7%; in assay [10], 28.9%.
`COc1cccc(-n2ncc3c(N/N=C/c4ccc(F)cc4)ncnc32)c1`: the inhibition turned out to be 1.84% in assay [1]; 4.27% in [2]; 5.6% in assay [3]; 2.15% in assay [4]; 0.76% in assay [5]; 4.84% in assay [6]. In addition, the inhibition in assay [7] was 3.63%; in assay [8] it was 3.38%; in assay [9], 5.57%; in assay [10], -0.09%.
For `CCCN(CCS(C)(=O)=O)Cc1ccc(-c2ccc3ncnc(Nc4ccc(OCc5cccc(F)c5)c(Cl)c4)c3c2)o1`, the inhibition was 0.41% in assay [1]; 0.88% in [2]; 2.15% in assay [3]; 0.16% in [4]; -0.86% in assay [5]; 2.21% in [6]. Further, the inhibition in [7] turned out to be 1.28%; in assay [8] it was 0.05%; in assay [9] it was 1.68%; in assay [10] it was 2.47%.
On to `COc1ccc(-c2nn3ncccc3c2-c2ccnc(Nc3ccc4c(c3)OCCO4)n2)cc1`, for which the inhibition was 2.56% in assay [1]; 1.1% in [2]; 1.98% in assay [3]; -0.02% in assay [4]; 0.9% in [5]; -1.8% in assay [6]. The inhibition in [7] amounted to 0.46%; in assay [8], 1.06%; in [9], 1.64%; in assay [10], 0.54%.
`COc1ccc(-c2oc3ncnc(N)c3c2-c2ccc(NC(=O)Nc3cc(C(F)(F)F)ccc3F)cc2)cc1`: the inhibition in [1] was 17.4%; in [2], 3.83%; in assay [3], 8.65%; in assay [4] it was 4.57%; in [5], 4.27%; in assay [6], 3.71%. The inhibition is 4.09% in assay [7], 4.2% in [8], 8.8% in assay [9] and 1.55% in assay [10].
